Experimental data reported in the supplement of paper PMC10127200.
Structures can show the parent of a compound that is named as a salt.

What was measured:
Test in all cases: Euclidean distance of Cell Painting phenotypic profile (signed KS, 77 features) to DMSO centroid (dimensionless distance); higher = stronger phenotypic change vs DMSO (phenoactivity)
Conditions in all cases: 48 h; 5 or 10 uM (library dependent)
786-O = test system: 786-O
Procedure, shortened: (§1)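 Phenoactivity is computed as Euclidean distance to the median vehicle profile. The profiles, drawn from 77 Harmony features scored as signed Kolmogorov-Smirnov statistics versus same-plate vehicle wells, were corrected for plate position, correlation-weighted and replicate-averaged at the top dose. Stained cells were imaged confocally at 20X (9 fields/well) after 48 h with library compounds at 10 or 5 uM, 0.1% DMSO final, in five cancer lines and a healthy fibroblast line.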

A549 = test system: A549
Procedure, shortened: as §1

DU145 = test system: DU145
Procedure, shortened: as §1

FB = test system: FB
Procedure, shortened: as §1

HEPG2 = test system: HEPG2
Procedure, shortened: as §1

OVCAR4 = test system: OVCAR4
Procedure, shortened: as §1

SMILES | Euclidean distance (786-O) | Euclidean distance (A549) | Euclidean distance (DU145) | Euclidean distance (FB) | Euclidean distance (HEPG2) | Euclidean distance (OVCAR4)
C[C@](O)(COc1ccc(C#N)cc1)C(=O)Nc1ccc(C#N)c(C(F)(F)F)c1 | 1.54 | 1.28 | 0.792 | 1.72 | 1.24 | 1.74
CC(C)OC(=O)[C@H](C)N[P@](=O)(CO[C@H](C)Cn1cnc2c(N)ncnc21)Oc1ccccc1 [Tenofovir Alafenamide (GS-7340)] | 1.71 | 1.16 | 1.44 | 1.85 | 2.92 | 1.58
CC[C@@H](CO)NC(=O)[C@@H]1C=C2c3cccc4c3c(cn4C)C[C@H]2N(C)C1 [Methysergide Maleate] | 0.845 | 0.577 | 0.772 | 0.909 | 0.822 | 1.34
Cc1cc(C2=NOC(c3cc(Cl)cc(Cl)c3)(C(F)(F)F)C2)ccc1C(=O)NCC(=O)NCC(F)(F)F (stereo not drawn) [Fluralaner] | 1.38 | 1.29 | 1.17 | 1.44 | 0.786 | 1.36
O=c1c2ccccc2[se]n1-c1ccccc1 [Ebselen] | 1.37 | 1.48 | 1.01 | 1.16 | 0.769 | 1.42
O=P(O)(NCCCl)NCCCl [Palifosfamide] | 1.23 | 0.923 | 1.53 | 1.11 | 0.698 | 1.21
C[C@]12CCC(=O)C[C@@H]1CC[C@@H]1[C@@H]2CC[C@]2(C)[C@@H](O)CC[C@@H]12 [Dihydrotestosterone(DHT)] | 1.54 | 0.944 | 0.925 | 0.775 | 0.429 | 0.677
c1cc2c(cc1[C@H]1OC[C@H]3[C@@H]1CO[C@@H]3c1ccc3c(c1)OCO3)OCO2 [Sesamin] | 1.03 | 0.791 | 0.678 | 1.13 | 2.07 | 1.1
Cc1cccc(Cc2c[nH]cn2)c1C [Detomidine HCl] | 1.46 | 0.895 | 1.16 | 0.994 | 1.89 | 1.34
CC(=O)O[C@H]1C[C@@H]2CC[C@@H]3[C@H](CC[C@@]4(C)[C@H]3C[C@H]([N+]3(C)CCCCC3)[C@@H]4OC(C)=O)[C@@]2(C)C[C@@H]1[N+]1(C)CCCCC1 [Pancuronium dibromide] | 1.41 | 0.916 | 0.532 | 0.954 | 0.518 | 1.42
Fc1cc(F)c2c(c1)[C@H]1C=CC[C@H]1C(c1cccnc1)N2 (stereo partly drawn) [Golgicide A] | 0.733 | 0.432 | 0.82 | 1.04 | 0.802 | 0.985
Cc1ncc(CNC(=O)N(CCCl)N=O)c(N)n1 [Nimustine Hydrochloride] | 1.62 | 0.894 | 0.692 | 0.831 | 0.722 | 0.918
CC[N+](C)(CC)CCOC(=O)C(O)(c1ccccc1)c1ccccc1 [Methylbenactyzine Bromide] | 0.693 | 0.883 | 0.575 | 0.967 | 0.532 | 1.45
CC(=O)OC12COC1CC(O)C1(C)C(=O)C(O)C3=C(C)C(O)CC(O)(C(OC(=O)c4ccccc4)C21)C3(C)C (stereo not drawn) [10-Deacetylbaccatin-III] | 1.79 | 1.11 | 0.834 | 1.7 | 1.38 | 1.4
CC(C)(C)c1cc(C=C(C#N)C#N)cc(C(C)(C)C)c1O [Tyrphostin 9] | 3 | 2.48 | 1.41 | 1.32 | 0.766 | 1.95
COC1=C[C@@H]2[C@@H]3Cc4ccc(OC)c(O)c4[C@]2(CCN3C)CC1=O [Sinomenine hydrochloride] | 0.472 | 0.883 | 1.1 | 1.15 | 0.751 | 0.824
C=C(C)[C@@H]1[C@H]2OC(=O)[C@@H]1[C@]1(O)C[C@H]3O[C@]34C(=O)O[C@H]2[C@]14C [Picrotoxinin] | 1.37 | 1.86 | 0.846 | 0.954 | 0.815 | 1.26
CN1[C@@H]2CC[C@H]1C[C@@H](OC(=O)C(CO)c1ccccc1)C2 (stereo partly drawn) [Atropine sulfate] | 0.994 | 0.9 | 0.824 | 0.898 | 0.473 | 1.38
CO[C@H]1CC[C@@H](O[C@H]2C[C@H]([C@]3(C)CC[C@]4(C[C@H](O)[C@@H](C)[C@@H]([C@@H](C)/C=C(\C)C(=O)[C@H](C)C[C@H](C)C(=O)O)O4)O3)O[C@]3(O[C@@H]([C@H]4O[C@@](O)(CO)[C@H](C)C[C@@H]4C)C[C@@H]3C)[C@@H]2C)O[C@@H]1C [Nanchangmycin] | 3.94 | 1.41 | 2.28 | 4.66 | 3.85 | 1.11
Cn1c(CCCCCCC(=O)NO)nc2cc(N(CCCl)CCCl)ccc21 [Tinostamustine(EDO-S101)] | 3.61 | 3.53 | 3.45 | 2.57 | 2.74 | 3.16
O=C([O-])C(Cl)Cl.[Na+] [Sodium dichloroacetate (DCA)] | 0.79 | 0.753 | 0.544 | 0.681 | 0.496 | 1.4
CNC(C)Cc1ccccc1OC (stereo not drawn) [Methoxyphenamine Hydrochloride] | 0.913 | 1.83 | 0.725 | 1.38 | 0.34 | 2.5
CCC(=O)CCCCC[C@@H]1NC(=O)[C@H]2CCCCN2C(=O)[C@H]([C@@H](C)CC)NC(=O)[C@H](Cc2cn(OC)c3ccccc23)NC1=O [Apicidin] | 3.74 | 3.31 | 1.07 | 2.16 | 1.52 | 1.84
C=CC1CN2CCC1CC2C(O)c1ccnc2ccccc12 (stereo not drawn) | 1.34 | 0.884 | 1.11 | 0.875 | 0.638 | 1.13

SMILES | Euclidean distance (786-O) | Euclidean distance (A549) | Euclidean distance (DU145) | Euclidean distance (FB) | Euclidean distance (HEPG2) | Euclidean distance (OVCAR4)
CC(C)(C)c1cc(C=C(C#N)C#N)cc(Br)c1O | 1.41 | 1.74 | 0.863 | 1.1 | 1.39 | 1.52
CC[C@H](C)[C@@H]([C@@H](CC(=O)N1CCC[C@H]1[C@H](OC)[C@@H](C)C(=O)N[C@H](C)[C@@H](O)c1ccccc1)OC)N(C)C(=O)[C@@H](NC(=O)[C@@H](NC)C(C)C)C(C)C [Monomethyl auristatin E (MMAE)] | 3.13 | 2.69 | 4.69 | 2.93 | 3.85 | 3.16
CCC12C=CCN3CC[C@@]4(c5ccc(OC)cc5N(C)[C@H]4[C@@](O)(C(=O)OC)[C@@H]1OC(C)=O)[C@@H]32 (stereo partly drawn) [Vindoline] | 1.01 | 0.491 | 0.771 | 0.943 | 0.607 | 0.946
Cn1c(CCCC(=O)O)nc2cc(N(CCCl)CCCl)ccc21 [Bendamustine] | 0.99 | 0.793 | 0.645 | 0.717 | 0.64 | 0.732
Cc1cc(SCc2sc(-c3ccc(C(F)(F)F)c(F)c3)nc2C)ccc1OCC(=O)O | 0.634 | 1.17 | 0.823 | 1.08 | 2.24 | 0.807
CCCN1C[C@H](CSC)C[C@@H]2c3cccc4[nH]cc(c34)C[C@H]21 [Pergolide mesylate] | 0.662 | 0.713 | 1.01 | 0.92 | 2.27 | 1.02
Cc1cc2c(C(C)C)c(O)c(O)c(C=O)c2c(O)c1-c1c(C)cc2c(C(C)C)c(O)c(O)c(C=O)c2c1O [Gossypol] | 2.34 | 2.66 | 0.576 | 1.05 | 0.654 | 1.74
Cc1cccc(C)c1NC1=NCCCS1 [Xylazine] | 1.17 | 0.386 | 1.01 | 0.632 | 0.887 | 0.579
C=C1C[C@@H]2[C@H](CC[C@]3(C)C(=O)CC[C@@H]23)[C@@]2(C)C=CC(=O)C=C12 [Exemestane] | 1.7 | 1.06 | 0.488 | 1 | 0.7 | 1.37
CC1(C)C(C=C(Cl)Cl)C1C(=O)OCc1cccc(Oc2ccccc2)c1 (stereo not drawn) [Permethrin] | 1.12 | 0.946 | 1.16 | 0.816 | 0.999 | 1.43
C#C[C@]1(O)CC[C@H]2[C@@H]3CCC4=CC(=O)CC[C@]4(C)[C@H]3CC[C@@]21C [Ethisterone] | 1.07 | 0.836 | 1.58 | 0.721 | 0.747 | 1.06
NCCc1c[nH]c2ccc(O)cc12 [Serotonin HCl] | 1.02 | 0.797 | 1.01 | 1.12 | 0.38 | 1.71
C[C@@H]1CC[C@@]2(OC1)O[C@H]1C[C@H]3[C@@H]4CC=C5C[C@@H](O[C@@H]6O[C@H](CO)[C@@H](O[C@@H]7O[C@@H](C)[C@H](O)[C@@H](O)[C@H]7O)[C@H](O)[C@H]6O[C@@H]6O[C@@H](C)[C@H](O)[C@@H](O)[C@H]6O)CC[C@]5(C)[C@H]4CC[C@]3(C)[C@H]1[C@@H]2C [Dioscin] | 1.76 | 2.54 | 0.921 | 1.29 | 1.15 | 4.63
CC(=O)O[C@H]1CC[C@H]2[C@@H]3CCC4=CC(=O)CCC4=C3C=C[C@]12C [Trenbolone acetate] | 0.864 | 0.493 | 1.04 | 0.72 | 1.19 | 0.778
CC(=O)NC1CCSC1=O (stereo not drawn) [Citiolone] | 1.19 | 0.873 | 0.825 | 1.06 | 0.461 | 1.71
C/C(=C\c1csc(C)n1)[C@@H]1C[C@@H]2O[C@]2(C)CCC[C@H](C)[C@H](O)[C@@H](C)C(=O)C(C)(C)[C@@H](O)CC(=O)O1 [Epothilone B] | 2.58 | 2.49 | 3.95 | 2.82 | 1.98 | 2.11
C[N+](C)(C)CCCCCCCCCC[N+](C)(C)C [Decamethonium Bromide] | 0.57 | 0.939 | 0.691 | 0.466 | 0.483 | 1.05
C[C@]12N[C@H](Cc3ccccc31)c1ccccc12 [MK-801 (Dizocilpine)] | 0.525 | 0.829 | 1.2 | 0.635 | 1.41 | 1.23
Cc1sc2c(c1C)C(c1ccc(Cl)cc1)=N[C@@H](CC(=O)OC(C)(C)C)c1nnc(C)n1-2 | 3.44 | 2.14 | 2.03 | 3.52 | 1.96 | 1.96
CN1[C@@H]2C[C@@H](OC(=O)[C@H](CO)c3ccccc3)C[C@H]1[C@@H]1O[C@@H]12 [Scopolamine HBr trihydrate] | 1.03 | 1.25 | 1.17 | 1.06 | 0.452 | 0.796
O=C(O)CNC(=O)c1c(O)c2ccccc2n(Cc2ccccc2)c1=O | 0.98 | 0.849 | 1.14 | 1.06 | 0.682 | 0.719
O=C(CBr)N1CC([N+](=O)[O-])([N+](=O)[O-])C1 | 0.949 | 1.3 | 0.88 | 0.833 | 0.776 | 0.926
CN1CCN(c2nc3ccccc3nc2Cl)CC1 | 0.803 | 1.25 | 1.04 | 0.897 | 0.638 | 1.52
CCCN1C[C@H](CSC)C[C@@H]2c3cccc4[nH]cc(c34)C[C@H]21 [Pergolide Mesylate] | 1.01 | 1.03 | 1.06 | 0.928 | 0.589 | 1.71
